# In PubChem BioAssay (Tox21):
# Records with an inconclusive call do not appear. Unmarked numbers belong to inactive results. The source made the active and inactive calls. Calls come from the whole dose curve; as a rule, active = well fitted cell-killing curve with a large enough effect in the repeat runs; inconclusive = weak or mixed curves, or effect the other way; inactive = flat fitted curve, though single readings scatter.
# Experiment: qHTS assay to identify small molecule antagonists of the androgen receptor (AR) signaling pathway using the MDA cell line in the presence of 0.5 nM R1881 - cell viability counter screen (AID 1259242); note: nearly all actives have a fitted effect of over 45% in size
# Settings: MDA-kb2 viability, CellTiter-Fluor protease fluorescence, 16 h; series mostly up to 92.4 µM; viability change, negative = cytotoxic: at the top concentration
# From the text: U.S. Tox21 Program National Center for Advancing Translational Sciences [NCATS] NIH Chemical Genomics Center [NCGC] U.S. Environmental Protection Agency [EPA] National Institutes of Environmental Health Sciences [NIEHS] National Toxicology Program [NTP] U.S. Food and Drug Administration [FDA] Tox21 Assay Overview: Androgen receptor (AR) is an important member of the nuclear receptor family. Its signaling plays a critical role in AR-dependent prostate cancer and other androgen related diseases. Considerable attention has been given in the past decades to develop methods to study and screen for the environmental chemicals that have the potential to interfere with metabolic homeostasis, reproduction, developmental and behavioral functions. Therefore AR binding assay for screening androgen antagonists can be used to identify potential endocrine disruptors. MDA-kb2 cells (from ATCC, deposited by Wilson et al.) were used to screen for AR inhibitors against Tox21 compound libraries. These cells are human breast carcinoma cells that were stably transfected with a luciferase reporter gene under control of the MMTV promoter that contains response elements for both androgen receptor (AR) and glucocorticoid receptor (GR). The current screening for identification of AR inhibitors against Tox21 libraries used lower concentration of (0.5 nM) R1881 as a stimulator. The cytotoxicity of the Tox21 compound libraries against MDA-kb2 cell line was tested by measuring live-cell protease activity using CellTiter-Fluor assay in the same wells.
# Tox21 Assay Protocol Summary: MDA-kb2 cells (cells cultured without CO2) were dispensed at 3,000 cells/well in 4 uL of culture medium into white wall/solid-bottom 1536-well plates (Corning Life Sciences, Corning, NY) using a Multidrop Combi (ThermoFisher Scientific, Waltham, MA) dispenser. After the assay plates were incubated at a 37C and 0% CO2 for 5 hr, 23 nL of compounds dissolved in DMSO, positive controls or DMSO only was transferred to the assay plate by a Pintool station (Kalypsys, San Diego, CA). The transfer of compounds was followed by the addition of 1 uL of 0.5 nM (final concentration) agonist (R1881)/culture medium using a Flying Reagent Dispenser (FRD, Aurora Discovery, San Diego, CA). The plates were incubated at 37C and 0% CO2 for 16 hr. For cytotoxicity assay, 1 uL of CellTiter-Fluor reagent (Promega Corporation, Madison, WI) was added to each well using the FRD and after 30 min incubation at 37C and 0% CO2, The fluorescence intensity was measured using ViewLux plate reader (PerkinElmer, Shelton, CT).
# % is set by controls: 0 for no effect and ±100 for the full control effect.
Compound,outcome,"viability change, negative = cytotoxic"
CCCCCC(N)=O,inactive,–
O=S(=O)(O)c1ccc2ccccc2c1,inactive,–
CCN(CC)CCCC(C)Nc1ccnc2cc(Cl)ccc12 (stereo not given),–,-8.89% [at 8.39 µM]
CC(O)COCC(C)O (stereo not given),inactive,–
CCCCC(CC)CO (stereo not given),inactive,–
CCC(O)OCCCOC (stereo not given),inactive,–
CC(C)CC(=O)CC(C)C,inactive,–
CC1=CCC2CC1C2(C)C (stereo not given),inactive,–
COc1ccc(Nc2ccccc2)c(C)c1,inactive,–
CC(=O)Nc1ccccc1,inactive,–
c1ccc(OCCOc2ccccc2)cc1,inactive,–
CCc1cccc(C)c1N,inactive,–
C[C@H]1C[C@@H]2[C@H]([C@@H](O)C[C@@]3(C)[C@H]2CC[C@]3(O)C(=O)CO)[C@@]2(C)C=CC(=O)C=C12,inactive,–
CN(C)CCC(c1ccc(Cl)cc1)c1ccccn1 (stereo not given),inactive,–
O=[N+]([O-])c1ccc(/C=C/c2ccc([N+](=O)[O-])cc2S(=O)(=O)O)c(S(=O)(=O)O)c1,inactive,–
C/C=C1/CC2C=CC1C2 (stereo not given),inactive,–
C#C[C@]1(O)CC[C@H]2[C@@H]3CCC4=CC(=O)CC[C@@H]4[C@H]3CC[C@@]21C,inactive,–
O=C=NCCCCCCN=C=O,inactive,–
Nc1ccccc1[N+](=O)[O-],inactive,–
CC(=O)c1ccccc1,inactive,–

Compound,outcome,"viability change, negative = cytotoxic"
COc1ccc(Cl)cc1C(=O)NCCc1ccc(S(=O)(=O)NC(=O)NC2CCCCC2)cc1,inactive,–
O=C(OCCOCCOC(=O)c1ccccc1)c1ccccc1,inactive,–
CC(=O)CC(=O)Nc1ccccc1C,inactive,–
Cc1cnc(C(=O)NCCc2ccc(S(=O)(=O)NC(=O)NC3CCCCC3)cc2)cn1,–,0.736% [at 42.5 µM]
CC(c1cc2ccccc2s1)N(O)C(N)=O (stereo not given),inactive,–
C[Si](O[Si](C)(C)C)O[Si](C)(C)C,inactive,–
COS(C)(=O)=O,inactive,–
CN(C)CCOCCN(C)C,inactive,–
FC(F)(F)c1ccc(Cl)c(Cl)c1,inactive,–
CC(=O)OCC(=O)[C@@]12N=C(C)O[C@@H]1C[C@H]1[C@@H]3CCC4=CC(=O)C=C[C@]4(C)[C@H]3[C@@H](O)C[C@@]12C,inactive,–
Cc1cccc(O)c1,inactive,–
O=C(O)c1cc(O)c(O)c(O)c1,–,-6.93% [at 42.5 µM]
CCCCC(CC)COC(=O)CS (stereo not given),inactive,–
O=C(O)c1ccc(C(=O)O)cc1,inactive,–
O=c1[nH]c(=O)n([C@H]2CCCO2)cc1F,inactive,–
c1c[nH]cn1,inactive,–
O=C(O)CCCC[C@@H]1SC[C@@H]2NC(=O)N[C@@H]21,inactive,–
CCCCCC/C(C=O)=C\c1ccccc1,inactive,–
CCOC(=O)NNc1nncc2ccccc12,inactive,–
CC[C@H](C)C(=O)O[C@H]1C[C@@H](C)C=C2C=C[C@H](C)[C@H](CC[C@@H]3C[C@@H](O)CC(=O)O3)[C@H]21,inactive,–
